Test results published in the OligoGym collection.

What follows are sequences tested against COMMD8 (assay: pooled miR-30 sensor sort-seq; sequence = guide strand). Settings: shRNA.
Note: reference of the scale not given here.

Sequence | sensor-assay potency score (higher = more potent)
TTGATTTCATCTTTCCTACTTT | -0.353
TTTACATCTAGATGCAGGCTTA | -0.242
TTTCTCTTGACAGAGCCTGTTT | -0.392
AACAGTGTGATAATCTTGGTAC | -0.396
TATTTTGTGAAGAAGCTGCGGG | 0.366

The sequences below were run against COPE in the same assay as above. Settings: shRNA.

Sequence | sensor-assay potency score (higher = more potent)
TCATCTCTCGGTCCAGCTCGGC | -1.47
TTACGTCGAACAGCTCGTCTAC | -0.753
TTGATAGCTTCACCCGCTGCGC | -1.31
TTGACCAGCGTCTCTGGGTAGC | -0.621
ATTCTCTTCAGCTCCTTCCGGG | -0.00872
TTTACGTCGAACAGCTCGTCTA | -1.05
TCAGCTGGGACAGGTATCGGTT | -0.759
TTCTCTTCAGCTCCTTCCGGGC | -0.99
TTGATGAAGGGATGGGACCTGT | -0.268
AAAGTCGTTCTCCTTGGCCTGG | -1.24
AACAGCTCGTCTACCTCCCCGG | -0.819
TTCTTTACGTCGAACAGCTCGT | -0.53

The sequences below were run against COPS6 in the same assay as above. Settings: shRNA.

Sequence | sensor-assay potency score (higher = more potent)
TACTGCTGCATCCACCTCCATC | -1.31
TTGTCTGTGCTGAGCACCGGGA | -0.77
TTGAACTTGTTCACAAACTGGT | 0.64
TTCCTTGTCAATGATAATCTTC | -0.166
TCTGTCTTGAACTTGTCTGTGC | 0.397
TTAAACTGCTCCTCCTTGGTGT | 0.63
AATCTGTCTTGAACTTGTCTGT | -0.335
TTGTCGGTCGTAGAGGACATTG | -1.74
TCGTAGAGGACATTGAACTTGT | 0.432
TTGTCAATGATAATCTTCTCTT | -0.44
TTCAACTTCAGAAAGAGGGGGC | 0.785
TTGATCATAAAAATCTGTCTTG | 0.185

Each sequence was assayed against COPS7A in the same assay as above. Settings: shRNA.

Sequence | sensor-assay potency score (higher = more potent)
TAATACAATCTATATACCCTTC | -0.206
TACACTTTACTTTAGCAGCCAG | -0.419
TTGGTTGGCACGGCTCACCTGC | -0.606
TTATTCTTCTGAGCCTCTGTTA | -0.522
TTCTAGGATGAACATGTCCAGT | -1.29
TTCAGCTAAGTAGTCAGCGTAT | -0.555
TCTAACATTGGGCATGTCCAGC | -1.04
TGAACCTAGGATTATCAGCTGG | -0.856
TAGGAGCAGAAATTGCTCCTGG | -0.149
TTTACTTTAGCAGCCAGGGTGA | -0.299
TTAGTGGAGGAAGATTCCGGGC | -0.887
